N370S GC – N370S glucocerebrosidase modulation, Gaucher chaperone candidate. 330,000 tested, 0.092% active. Potency, µM (doses to about 59.4 µM), most hits filed as inhibitors. AID 2101. N370S GC spleen homogenate, 4MU-glucoside fluorescence. P04062
LMNA splice mod – LMNA splicing modulation; HeLa LMNA splicing GFP/RFP minigene ratio, 48 h; Potency, µM (highest dose often 46.1 µM), usual class: inhibitors; 200,000 tested, 0.01% active; AID 1487; active = well fitted inhibition curve with a large enough effect in the signal ratio, with a control signal flat, not every such curve was filed as active; inconclusive = small, poorly fitted or top-dose-only effect, or effect the other way, or a change in a side signal; the % refers to the signal ratio
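S3 HeLa cells stably expressing lamin A-EGFP splicing minigene plus DsRed2, 600 cells/well, 48 h compound exposure at 37C. Laser-scanning cytometry; analysed as GFP (500-530 nm)/RFP (575-640 nm) total intensity ratio; 0.5% DMSO vehicle.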
GAA inh – alpha-glucosidase (human) inhibition. purified human GAA, 4-MU-alpha-glucoside fluorescence. Potency, µM (series often up to 76.9 µM), actives largely listed as inhibitors. P10253. 200,000 tested, 0.005% active. AID 1466
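Human alpha-glucosidase, 4 nM, pre-mixed with test compounds before 400 uM 4-methylumbelliferyl substrate; 20 min room temperature at pH 5.0. Fluorescence read after pH 10 stop; AC50 values from Hill-equation fits.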
aGlu spleen mod – inhibitors or activators of human alpha-glucosidase in spleen homogenate | P10253 | human spleen homogenate, 4-MU-alpha-glucoside fluorescence | Potency, µM (top dose mostly 79.9 µM), usual class: inhibitors | 240,000 tested, 0.006% active
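Human spleen homogenate (1 ug) with 4-methylumbelliferyl-alpha-D-glucopyranoside (1 mM final) in 50 mM citrate/phosphate pH 5.0, 0.01% Tween-20; 40 min at 37 C. Stopped at pH 10; 4-MU fluorescence Ex 365/Em 440 nm; AC50 by Hill fit.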
GAA glycogen – alters human alpha-glucosidase cleavage of glycogen. recombinant GAA, glycogen substrate, Amplex Red glucose oxidase fluorescence. Potency, µM (top dose mostly 76.4 µM), usual class: inhibitors. 300,000 tested, 0.38% active. AID 2100;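 also: the screen sought inhibitors and activators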
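Recombinant human enzyme (4 nM); glycogen substrate; 37 C, 40 min, pH 5.0. Readout: coupled glucose oxidase/Amplex Red fluorescence.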
Hits are given with their value; ! = a repeat was not active; [ ] = another dose, or the depositor's remark. In the library only some 0.42% were active in any assay of this set; here they are far more common. Unless noted, calls follow the shape of the dose curve; as a rule, active = well fitted curve in the direction sought with a large enough effect; inconclusive = small, poorly fitted or top-dose-only effect, or another doubt; inactive = no such curve, though single readings can be large; an effect the other way counts as inactive or inconclusive.

Results for CCC(C)NC(=O)CN(c1cc(C)cc(C)c1)S(=O)(=O)c1c(C)[nH]c(=O)[nH]c1=O (centres undefined) ?
N370S GC: 10µM; aGlu spleen mod: inactive; GAA glycogen: inactive

Results for Cc1ccc2sc(NNC(=O)C3=COCCO3)nc2c1C ?
N370S GC: inactive; GAA inh: inactive; aGlu spleen mod: inactive; GAA glycogen: 6.26µM

How did COc1ccccc1CNc1ncnc2ccc(-c3cccc(NS(C)(=O)=O)c3)cc12 do in these assays?
N370S GC: inactive; LMNA splice mod: inconclusive; aGlu spleen mod: inactive

Results for CCC(Oc1ccccc1F)C(=O)N1CCC(c2nc3ccccc3s2)CC1 (centres undefined) ?
LMNA splice mod: inconclusive; GAA glycogen: inactive

Results for Cc1nnsc1C(=O)NNS(=O)(=O)c1cc(C(F)(F)F)cc(C(F)(F)F)c1 ?
N370S GC: inactive; LMNA splice mod: inactive; GAA inh: inactive; aGlu spleen mod: inactive; GAA glycogen: inconclusive

Results for Cc1cc(-c2ccccc2)nc2[nH]n(-c3ccccc3)c(=O)c12 ?
N370S GC: inactive; LMNA splice mod: inactive; GAA inh: inactive; aGlu spleen mod: inactive; GAA glycogen: 35.5µM

What do the screens show for `Cc1cc(=O)oc2cc(NC(=O)[C@H](CCCCN)NC(=O)[C@H](CC3CCCCC3)NC(=O)OCC3c4ccccc4-c4ccccc43)ccc12`?
N370S GC: inactive; aGlu spleen mod: inactive

What do the screens show for `CC(=O)OCc1ccco1`?
N370S GC: inactive; aGlu spleen mod: inactive

How did Clc1ccccc1-c1nccc(NCc2ccccc2)n1 do in these assays?
N370S GC: 3.5µM; LMNA splice mod: inconclusive; aGlu spleen mod: inactive

What do the screens show for `NC(=O)Cc1c[nH]c2cccc(O)c12`?
N370S GC: inactive; LMNA splice mod: inactive; GAA inh: inactive; aGlu spleen mod: inactive; GAA glycogen: 10µM

How did CCCCC/C=C\C/C=C\C/C=C\CCCCCCC(=O)NC(C)C(=O)O (centres undefined) do in these assays?
N370S GC: inactive; aGlu spleen mod: inactive

Results for COc1cc(/C=N/Nc2ccccn2)cc(OC)c1O ?
N370S GC: inactive; GAA inh: inactive; aGlu spleen mod: inactive; GAA glycogen: 18µM

How did COC(=O)[C@H](CC(C)C)NC(=O)c1ccc(NC[C@@H](N)CS)cc1-c1cccc2ccccc12 do in these assays?
N370S GC: inactive; aGlu spleen mod: inactive

How did Cc1ccc2nc(-c3ccncc3)c(NC3CCCC3)n2c1 do in these assays?
N370S GC: inactive; LMNA splice mod: inactive[9.22 µM]; GAA inh: inactive; aGlu spleen mod: inactive; GAA glycogen: inconclusive

What do the screens show for `CCCc1cc(=O)oc2cc(OCC(=O)NC(Cc3c[nH]c4ccc(O)cc34)C(=O)O)c(Cl)cc12` (centres undefined)?
N370S GC: inactive; GAA glycogen: 7.94µM

Results for O=C(NCCCCc1ccccc1)C12CN(Cc3ccccc3)CC1C(c1cccc([N+](=O)[O-])c1)=NO2 (centres undefined) ?
N370S GC: inactive; LMNA splice mod: inactive; GAA inh: inactive; aGlu spleen mod: inactive; GAA glycogen: inactive

How did Oc1ccccc1N=Cc1ccc[nH]1 do in these assays?
N370S GC: inactive; LMNA splice mod: inconclusive; GAA inh: inactive; aGlu spleen mod: inactive; GAA glycogen: 2.8µM

How did COc1ccc(S(=O)(=O)NNC(=O)c2cc3cc4ccccc4nc3s2)cc1 do in these assays?
N370S GC: inactive; LMNA splice mod: inactive; GAA inh: inconclusive; aGlu spleen mod: inactive; GAA glycogen: 12µM

How did O=C1CCCC/C1=C\Nc1ccc(O)cc1 do in these assays?
N370S GC: inconclusive; LMNA splice mod: inactive; GAA inh: inactive; aGlu spleen mod: inactive; GAA glycogen: 8.84µM

What do the screens show for `Cc1cc(C)cc(N(CC(=O)O)S(=O)(=O)c2c(C)[nH]c(=O)[nH]c2=O)c1`?
N370S GC: inactive; GAA inh: inactive; aGlu spleen mod: inactive; GAA glycogen: inactive

Results for O=c1c(-c2ccc(O)cc2)coc2cc(O)cc(O)c12 ?
N370S GC: 16µM!; LMNA splice mod: inconclusive; aGlu spleen mod: inactive; GAA glycogen: inactive

Results for CCN(CC)CCOC(=O)c1ccc(NC(=O)c2nn(-c3ccc(C)cc3)c(=O)c3c2c2ccccc2n3C)cc1 ?
GAA glycogen: inactive

High-throughput results as filed in PubChem.
